Source: PubChem (National Center for Advancing Translational Sciences (NCATS))
Sampled rows, rich in hits. Any-hit rate of the full collection: about 1.2%.
gsp antag: qHTS for Antagonists of gsp, the Etiologic Mutation Responsible for Fibrous Dysplasia/McCune-Albright Syndrome: qHTS | gsp-mutant cells, cAMP HTRF, 30 min | Potency, µM (series often up to 76.9 µM), actives largely listed as inhibitors | 340,000 compounds, 0.4% hits | AID 624288, 2012; calls by dose curve; cell line not stated here;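 also: intracellular cAMP measured with PDE inhibitor Ro 20-1724 present during compound exposure; nearly all actives have a fitted effect of over 65% in size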
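Cells, 2000/well, grown 16–24 h in DMEM 10% FBS with 0.5 mg/ml G418, then compounds plus […] (300 uM addition stock), 30 min at 37C. cAMP read by HTRF (cAMP-d2 and anti-cAMP antibody-K in lysis buffer) after 30 min RT.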
gsp agonist: qHTS for Agonist of gsp, the Etiologic Mutation Responsible for Fibrous Dysplasia/McCune-Albright Syndrome: qHTS; gsp mutant cells, cAMP HTRF, 30 min; Potency, µM (series often up to 76.9 µM), actives largely listed as activators; 340,000 compounds, 0.13% hits; AID 624287, 2012; active = well fitted activation curve with a large enough effect; inconclusive = small, poorly fitted or top-dose-only effect, or another doubt; inactive = no such curve, though single readings can be large or run the other way; cell line not stated here;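 also: phosphodiesterase inhibitor Ro 20-1724 added with compounds to block cAMP breakdown; nearly all actives have a fitted effect of over 60% in size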
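Cells in DMEM/10% FBS with G418 were pretreated with compounds in DMSO plus […] (300 uM stock) for 30 min at 37C. cAMP was measured by HTRF (cAMP-d2 plus anti-cAMP antibody-K) after 30 min at room temperature.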
RXFP1 agonist: qHTS Assay for Agonists of the Relaxin Receptor RXFP1; Relaxin receptor 1 (Homo sapiens), Q9HBX9; HEK293T-RXFP1 cAMP TR-FRET, 30 min; response scale: percent of porcine relaxin response, buffer zero; Potency, µM (top dose mostly 57.5 µM), actives largely listed as activators; 370,000 compounds, 0.3% hits; active = well fitted activation curve with a large enough effect; inconclusive = small, poorly fitted or top-dose-only effect; also: nearly all actives have a fitted effect of over 60% in size
Target sequence (Q9HBX9 whole entry, looked up): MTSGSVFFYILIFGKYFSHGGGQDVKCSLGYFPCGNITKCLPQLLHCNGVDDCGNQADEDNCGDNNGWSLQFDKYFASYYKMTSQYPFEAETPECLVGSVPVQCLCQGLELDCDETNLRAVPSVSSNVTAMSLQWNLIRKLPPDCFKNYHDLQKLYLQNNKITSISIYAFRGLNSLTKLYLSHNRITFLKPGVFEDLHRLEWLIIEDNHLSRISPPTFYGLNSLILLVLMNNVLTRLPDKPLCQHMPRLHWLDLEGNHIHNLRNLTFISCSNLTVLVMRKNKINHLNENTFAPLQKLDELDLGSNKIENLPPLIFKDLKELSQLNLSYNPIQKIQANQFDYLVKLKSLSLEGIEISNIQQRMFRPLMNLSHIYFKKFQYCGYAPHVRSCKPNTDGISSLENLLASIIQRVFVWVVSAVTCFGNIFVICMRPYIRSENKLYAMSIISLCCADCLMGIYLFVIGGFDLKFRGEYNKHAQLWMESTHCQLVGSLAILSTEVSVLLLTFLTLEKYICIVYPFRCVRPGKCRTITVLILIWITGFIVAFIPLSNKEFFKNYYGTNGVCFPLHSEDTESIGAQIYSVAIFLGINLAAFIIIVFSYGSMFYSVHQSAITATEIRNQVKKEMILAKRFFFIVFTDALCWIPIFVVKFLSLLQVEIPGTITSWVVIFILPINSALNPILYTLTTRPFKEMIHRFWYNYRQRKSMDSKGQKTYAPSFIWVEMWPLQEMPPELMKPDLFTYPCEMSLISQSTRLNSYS
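Agonist response is measured as cAMP accumulation in an RXFP1-transfected HEK293T line under PDE4 inhibition. Values are scaled between buffer-only and 29 nM porcine relaxin, and EC50s come from standard Hill equation fits.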
RXFP1 antag: qHTS Assay for Antagonists of the Relaxin Receptor RXFP1; HEK293-RXFP1, relaxin-stimulated cAMP HTRF, 30 min; stronger effect = lower value; activity change, negative = inhibition, % at 57.5 µM; 350,000 compounds, 0.59% hits; AID 1259400, 2018;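 active = activity change of -60% or lower, but not beyond a set lower limit; inconclusive = change between -60% and -40%, or beyond the set limit; inactive = change above -40%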
pAkt inh: HTS Assay for Inhibitors of Akt Phophorylation: Primary Screen; Neuro2A IGF-stimulated pAkt S473 HTRF, 20 min; stronger effect = lower value; activity change, % for hits at 50 µM; 360,000 compounds, 0.32% hits; AID 651550, 2012; in the data active = activity change below about -80%; inconclusive = mostly about -51% to -80%
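Neuro2A cells in DMEM with 0.5% FBS, overnight at 37 deg C, given compound at single 50 µM final, then IGF (6 nM final) for 20 min at 37 deg C. Lysed; phospho-Akt Ser473 by HTRF after 24 h, 665/615 ratio.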
Large screens that a line does not name were inactive.

Cc1cccc(CS(=O)(=O)c2ncc(Cl)c(C(=O)Nc3nnc(C(C)C)s3)n2)c1	gsp antag 20µM, RXFP1 antag inconclusive
Cc1cccc(-c2cccc(NC(=O)C3CCCN(C(=O)c4cccnc4)C3)c2)c1 (centres undefined)	gsp agonist inconclusive
Cc1cccc(OCc2nnc(N)s2)c1C	pAkt inh -120%
CCN(CC)S(=O)(=O)c1ccc(-c2nnc(SCC(=O)N3c4ccccc4CC3C)o2)cc1 (centres undefined)	gsp antag inconclusive, pAkt inh inconclusive
C#CC(C)(CC)OC(=O)c1ccccc1C(=O)O (centres undefined)	none (no result: gsp antag, gsp agonist, RXFP1 agonist, pAkt inh)
NCC(O)COCCC12CC3CC(CC(C3)C1)C2 (centres undefined)	none
CN(C)C(=S)Nc1cccc(-c2n[nH]c(=S)o2)c1	none
CC(C)(C)c1ccc(C(=O)CC(Sc2ccc(Cl)cc2)C(=O)O)cc1 (centres undefined)	RXFP1 antag -96
COc1ccc(CCNC(=O)Cn2nc(C)c3c(C)n(-c4ccc(C)cc4)nc3c2=O)c(OC)c1	none (no result: gsp antag, gsp agonist, pAkt inh)
CN1/C(=C/C(=O)c2cccs2)Sc2ccccc21	none (no result: gsp antag, gsp agonist, RXFP1 antag, pAkt inh)
CCCCc1cc(=O)oc2cc(C)c3c(C)coc3c12	none (no result: gsp antag, gsp agonist, pAkt inh)
CCc1oc2ccccc2c1C(=O)c1cc(I)c(O)c(I)c1	none (no result: gsp antag, gsp agonist, RXFP1 agonist, pAkt inh)
CCOC(=O)c1sc2ncnc(NCc3ccco3)c2c1C	gsp agonist inconclusive, pAkt inh -112%
COc1ccc(CC(=O)NCc2ccc3c(c2)CCN3C(=O)c2cccc(C)c2)cc1	RXFP1 antag -97 (no result: gsp antag, gsp agonist, pAkt inh)
CCCCC/C(C=O)=C\c1ccccc1	none (no result: gsp antag, gsp agonist, RXFP1 agonist, pAkt inh)
NC(=O)c1nsc(C(=O)N(Cc2ccco2)C(C(=O)NCc2ccccc2)c2ccc(O)cc2)c1N (centres undefined)	gsp antag 11µM
Cc1c(-c2ccccc2Br)nc2ccccc2c1C(=O)O	none (no result: RXFP1 agonist)
Cc1cc(C)c(S(=O)(=O)NCC(c2ccco2)N2CCN(c3ccccc3)CC2)c(C)c1 (centres undefined)	none (no result: gsp antag, gsp agonist, pAkt inh)
NC(=O)c1cc[n+](CC2=C(C(=O)[O-])N3C(=O)[C@@H](NC(=O)Cc4cccs4)[C@H]3SC2)cc1	none (no result: gsp antag, gsp agonist, RXFP1 agonist, pAkt inh)
CN(C)c1ccc(CNC(=O)c2ccc(Cn3c(SCc4ccccc4)nc4cccnc43)cc2)cc1	none (no result: gsp antag, gsp agonist, pAkt inh)
Cn1nc(C(F)(F)F)c2cc(C(=O)Nc3ccc(F)c(Cl)c3)sc21	gsp antag inconclusive, RXFP1 antag -76
COc1ccc(NC(=O)Cn2c(=O)n(CCc3ccccc3)c(=O)c3c4c(sc32)CCCC4)cc1	none (no result: gsp antag, gsp agonist, RXFP1 antag, pAkt inh)
COc1cc(O)c(C(=O)c2ccccc2)cc1S(=O)(=O)O	none (no result: gsp antag, gsp agonist, RXFP1 agonist, pAkt inh)
Cc1cccc(N2CCN(C(=O)CN3C(=O)COc4ccc(S(=O)(=O)N5CCC(C)CC5)cc43)CC2)c1C	none (no result: gsp antag, gsp agonist, RXFP1 antag, pAkt inh)
Cc1ccc(SC(CC(=O)c2ccc(F)cc2)C(=O)O)cc1 (centres undefined)	none
O=C(O)c1ccc(N=Nc2c(O)[nH]c3ccccc23)cc1	gsp antag 28µM, gsp agonist inconclusive
O=C(Nc1ccccc1C(=O)O)c1ccc(NC(=O)C2CCCCC2)cc1	gsp antag 32µM, RXFP1 antag inconclusive
CCCN1CCN(C(=O)c2ccccc2-c2nc3ccccc3s2)CC1	gsp antag 11µM
CCc1cccc(CC)c1NC(=O)c1cc(S(=O)(=O)N2CCc3ccccc32)cn1C	none (no result: gsp antag, gsp agonist, pAkt inh)
Cc1nc2ccccn2c1/C(O)=C1\C(=O)C(=O)N(CCCn2ccnc2)C1c1ccncc1 (centres undefined)	gsp agonist 18µM
Cc1ccc(CNC(=O)c2ccc3c(=O)n(CCCN4CCCC4=O)c(=S)[nH]c3c2)cc1	gsp agonist inconclusive (no result: pAkt inh)
COc1ccc(CC(=O)NCc2nc3cccnc3n2Cc2ccc(C)cc2)cc1OC	none (no result: gsp antag, gsp agonist, pAkt inh)
Cc1ccc(S(=O)(=O)Nc2ccccc2-c2ccccc2NS(=O)(=O)c2ccc(C)cc2)cc1	gsp antag 40µM
Cc1ccc(NC(=O)Nc2nnc(N(C)C3CCCCC3)s2)c(Cl)c1	none (no result: gsp antag, gsp agonist, pAkt inh)
O=C(O)C1Cc2ccccc2CN1C(=O)CSc1nnc2ccccn12 (centres undefined)	RXFP1 agonist 35µM
CC(C)Cn1c(-c2cccs2)nc2ccccc21	gsp agonist inconclusive
CCC(=O)c1ccc(OCC(O)Cn2c(C)nc3ccccc32)cc1 (centres undefined)	gsp agonist 28µM
Cc1ccc(S(=O)(=O)N(C)CC(=O)Nc2cc(C)ccn2)cc1	RXFP1 antag -83
COc1ccccc1NC(=O)CSc1nc(=O)n2cc(C)ccc2n1	gsp agonist 18µM
COc1ccc(S(=O)(=O)c2cn(C)c3cc(N4CCCCCC4)c(F)cc3c2=O)cc1	none (no result: gsp antag, gsp agonist, pAkt inh)
CCN1CCN(C(=O)c2ccc(-c3nc4ccccc4s3)s2)CC1	none
COCCN1CCn2c(nc3cc(NC(=O)NC4CCCCC4)ccc32)C1	none
CCc1nnc(NC(=O)c2nc(S(=O)(=O)Cc3ccccc3)ncc2Cl)s1	gsp antag inconclusive
COc1ccc(S(=O)(=O)Nc2cccc(-c3ccc(N4CCCCCC4)nn3)c2)cc1OC	gsp antag 25µM
CCOC(=O)c1nnn(-c2nonc2N)c1CN1CCCC1	gsp antag 50µM
COc1ccc(C(=O)Nc2ccccc2C(=O)O)cc1NC(=O)C(c1ccccc1)c1ccccc1	gsp antag 40µM
Cc1ccc(C(=O)Nc2ccccc2C(=O)O)cc1S(=O)(=O)N1CCCCCC1	RXFP1 antag -102 (no result: gsp antag, gsp agonist, pAkt inh)
CSc1nnc(NC(=O)c2nc(S(=O)(=O)Cc3ccccc3F)ncc2Cl)s1	gsp antag 35µM
COc1cc2nc(SCC(=O)Nc3cccc(C)c3)n3nc(CCn4c(C)nc5ccccc54)nc3c2cc1OC	RXFP1 agonist 18µM (no result: gsp antag, gsp agonist, pAkt inh)
C=C(C)C(=O)Oc1ccc(N=Nc2ccc(C)cc2)ccc1=O	RXFP1 antag -70 (no result: RXFP1 agonist)
Cc1nccn1CC(O)Cn1c2ccccc2c2ccccc21 (centres undefined)	pAkt inh -101%
Cc1cccc2cc(CN(Cc3nnnn3C3CCCCC3)C3CCCC3)c3nnnn3c12	pAkt inh -116%
COc1ccc(CCNC(=O)c2c(C)nn(-c3ccc(F)cc3)c2-n2cccc2)c(OC)c1OC	none (no result: gsp antag, gsp agonist, RXFP1 antag, pAkt inh)
Cc1c(CCC(=O)O)c(=O)oc2cc3occ(-c4ccc(Cl)cc4)c3cc12	none
CC(C)N1C(=O)S/C(=C/c2ccc3c(c2)n(C)c(=O)n3C)C1=O	gsp agonist inconclusive
CCc1ccc(S(=O)(=O)N(C(=O)Oc2ccccc2)c2ccc3oc(C)c(C(=O)OC)c3c2)cc1	none (no result: gsp antag, gsp agonist, pAkt inh)
O=C(NCc1ccc(F)cc1)C1CCC(CNS(=O)(=O)c2cccs2)CC1 (centres undefined)	none
Cn1nc(C(F)(F)F)c2cc(C(=O)Nc3ccc(F)cc3)sc21	none
Cc1ccc(C)c(OCCC(=O)OCC(=O)NCCNC(=O)COC(=O)CCOc2cc(C)ccc2C)c1	RXFP1 antag -62
O=C(Nc1c(C(=O)Nc2ccccc2)cnn1-c1ccccc1)c1ccco1	none
